Only some compounds are listed: those with a hit (about 19% of all), similar ones and a draw of the others.
CHX counter = counter-screen hit for Shiga toxin inhibitors, cycloheximide | AID 2314 | max response, % | cell reporter, cycloheximide protein synthesis inhibition counterscreen | actives 12% (n = 300,000); in the data active = max response mostly above about 13%, no sharp cut-off; inactive = mostly below about 14%; also: read at 38.3 µM for the half of the compounds with a filed dose; 0% is about no effect
Pf growth 48h = inhibits P. falciparum growth in the first generation, 48 h | P. falciparum luciferase growth in erythrocytes, 48 h | Potency, µM (top dose mostly 28.7 µM), without a hit: at the highest dose activity change, negative = inhibition, actives largely listed as inhibitors | actives 5.9% (n = 310,000) | AID 504832; also: potency is read from the fitted curve at half-maximal effect; % is scaled to controls: 0 for no effect and ±100 for the full control effect
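Growth was read as firefly luciferase luminescence after a 48 h, 37 C, 5% CO2 exposure of compounds to reporter-bearing P. falciparum cultures (0.1% parasitemia, 2% hematocrit final) in Albumax-supplemented RPMI 1640.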
Shiga inhibitor = Shiga toxin inhibition; actives 9.2% (n = 290,000); AID 2315; inhibition, % at 38.7 µM; Vero cells, Shiga toxin protein synthesis inhibition reporter; in the data active = inhibition mostly above about 28%, no sharp cut-off; inactive = mostly below about 43%; also: 0% is about no effect
SARS PLP yeast = SARS-CoV PLP inhibition in yeast; S. cerevisiae expressing SARS-CoV PLpro, growth rescue; Potency, µM (top dose mostly 32.9 µM), inactives show top-dose activity, positive = growth rescue, most hits filed as activators; actives 0.19% (n = 330,000); calls by dose curve; also: potency is read from the fitted curve at half-maximal effect; 0% is about no effect; nearly all actives have a fitted effect of over 55% in size
Pf growth 96h = P. falciparum growth inhibition at 96 hour, primary screen for plastid delayed-death inhibitors; P. falciparum luciferase reporter growth, 96 h; actives 6.9% (n = 320,000); Potency, µM (doses to about 28.7 µM), inactives show top-dose activity change, negative = inhibition, most hits filed as inhibitors; AID 504834; also: potency is read from the fitted curve at half-maximal effect; % is scaled to controls: 0 for no effect and ±100 for the full control effect
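Two-generation exposure (96 h) targets delayed-death phenotype. Reporter parasites carrying integrated firefly luciferase, in red cells at 2% hematocrit and 0.05% parasitemia final, kept at 37 C, 5% CO2; luminescence loss indicates inhibition.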
AMA1-RON2 inh = AMA1-RON2 (P. falciparum) interaction inhibition; Potency, µM (titrated, usually from 58.2 µM), for the others: top-dose activity change, negative = inhibition, actives largely listed as inhibitors; AID 720542; actives 0.2% (n = 360,000); AlphaScreen AMA1-biotinylated RON2 peptide binding;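 also: potency is read from the fitted curve at half-maximal effect; 0% = vehicle wells and -100% = peptide control; nearly all actives have a fitted effect of over 45% in size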
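AMA1 (3D7) with his tag at 25 nM final met compounds first, then biotinylated RON2 peptide at 25 nM; detection used donor plus acceptor beads, 10 µg/mL apiece, read by AlphaScreen after 30 min at room temperature.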
Starred values were filed as active, the others as inactive; ! = a repeat was not active; [ ] = another dose, or the depositor's remark. Unless noted, calls follow the shape of the dose curve; as a rule, active = well fitted curve in the direction sought with a large enough effect; inconclusive = small, poorly fitted or top-dose-only effect, or another doubt; inactive = no such curve, though single readings can be large; an effect the other way counts as inactive or inconclusive.

Screening COc1cccc(NC(=O)N2CCc3ccccc3C2)c1 returned CHX counter 70.5*, Pf growth 48h 125.0%, Shiga inhibitor 91.3*, SARS PLP yeast -13.9%, Pf growth 96h 4.9% and AMA1-RON2 inh -12.3%.
Screening Cc1cc(C)cc(OCC(=O)NNC(=O)CC(C)c2ccccc2)c1 (stereo not given) returned AMA1-RON2 inh 136.2%.
Screening CN(C(=O)c1cnccn1)c1nnc(-c2cnccn2)s1 returned CHX counter -6.7, Pf growth 48h 33.3%, Shiga inhibitor -10.4, SARS PLP yeast 8.2%, Pf growth 96h inconclusive and AMA1-RON2 inh 19.3%.
`O=C(Nc1ccccc1)N1CCSc2cc(Cl)ccc21` gave CHX counter 4.4, Pf growth 48h 3.1%, Shiga inhibitor 27.5, SARS PLP yeast -4.1%, Pf growth 96h inconclusive and AMA1-RON2 inh 1.3%.
Screening CC(=O)N(C)c1nnc(-c2ccccn2)s1 returned CHX counter 15.0*, Pf growth 48h 110.6%, Shiga inhibitor 13.3, SARS PLP yeast 9.1%, Pf growth 96h -17.4% and AMA1-RON2 inh 4.2%.
For COc1ccccc1N1CCN(/N=C/C(Cl)=C/c2ccccc2)CC1 the results were CHX counter 33.0*, Pf growth 48h 208.4%, Shiga inhibitor 81.2*, SARS PLP yeast -3.7%, Pf growth 96h 83.5% and AMA1-RON2 inh inconclusive.
For COC(=O)C1CN(S(=O)(=O)c2ccccc2)CCN1S(=O)(=O)c1ccccc1 (stereo not given) the results were CHX counter -10.3, Shiga inhibitor -3.7, SARS PLP yeast 2.9%, Pf growth 96h inconclusive and AMA1-RON2 inh 40.7%.
`COc1ccc(CC(N)c2csc(NC(=O)Nc3cc(OC)ccc3OC)n2)cc1` (stereo not given) gave AMA1-RON2 inh 20.9%.
For COc1cc(Cl)c(C)cc1NC(=O)CNC(C)c1ccccc1OC (stereo not given) the results were CHX counter 0.4, Pf growth 48h -12.2%, Shiga inhibitor -10.1, SARS PLP yeast -8.2%, Pf growth 96h 9.28µM* and AMA1-RON2 inh -22.1%.
Cc1cccc2cc(CN(Cc3nnnn3Cc3ccco3)C3CCCC3)c3nnnn3c12 was read as CHX counter 10.4, Pf growth 48h inconclusive, Shiga inhibitor 29.4*, SARS PLP yeast -14.0%, Pf growth 96h -12.7% and AMA1-RON2 inh -1.0%.
`CN1C(C(=O)Nc2ccc(F)cc2F)=CC(c2cccs2)=NS1(=O)=O` gave CHX counter -3.3, Pf growth 48h 4.6%, Shiga inhibitor 26.8, SARS PLP yeast -6.8%, Pf growth 96h 4.4% and AMA1-RON2 inh 0.0%.
For Cc1ccc2nc(-c3ccc4c(c3)OCCO4)cn2c1 the results were CHX counter -7.8, Pf growth 48h -89.4%, Shiga inhibitor -23.7, SARS PLP yeast -2.5%, Pf growth 96h 67.2% and AMA1-RON2 inh 5.8%.
For COc1ccc(C(=O)N2CCN(CC(=O)N3CCOCC3)CC2)cc1 the results were CHX counter -1.1, Pf growth 48h 18.0%, Shiga inhibitor 8.9, SARS PLP yeast 3.5%, Pf growth 96h 4.65µM*! and AMA1-RON2 inh 22.4%.
Cc1ccc(C)c(N2CCN(C(=O)CCCn3c(=S)[nH]c4cc5c(cc4c3=O)OCO5)CC2)c1 was read as CHX counter -0.7, Pf growth 48h 11.7µM*, Shiga inhibitor -9.2, SARS PLP yeast -3.8%, Pf growth 96h inconclusive and AMA1-RON2 inh 110.8%.
`CCc1ccc(CNC(=O)Cn2nc(-c3ccccc3)ccc2=O)cc1` gave CHX counter 0.8, Pf growth 48h 8.5%, Shiga inhibitor -18.2, SARS PLP yeast -7.9%, Pf growth 96h inconclusive and AMA1-RON2 inh 0.7%.
COc1cc(/C=C2\SC(=S)N(NC(=O)c3ccc(O)c(OC)c3)C2=O)ccc1O was read as CHX counter 21.5*, Pf growth 48h 0.6%[0.00184 µM], Shiga inhibitor 22.6, SARS PLP yeast 2.4%, Pf growth 96h 33.5% and AMA1-RON2 inh inconclusive.

Screening data from PubChem.
